Data published in paper PMC7819943, “Rice protein-binding microarrays: a tool to detect cis-acting elements near promoter regions in rice”.
In all, about 68,000 sequences were measured (“fluorescence intensity (a.u.)”: median about 9,100, highest 2% from about 16,000 on). Shown is part of a subset that was picked to be rich in the highest values.

These sequences were tested against OsWRKY34 (Oryza sativa, UniProt Q0JBA9 1-250) (assay: protein-binding microarray (RPBM); PBS, 2% BSA, 51.3 ng/ul salmon testes DNA, 50 uM zinc acetate, 200 nM TF, 25 C, 1 h; high values mean tight binding). Conditions: protein: recombinant; tags: N-terminal polyhistidine and DsRed monomer fusion (pET32a); label: CyDye5-dUTP incorporated in the synthesized complementary strand; 3' TTTTT single-stranded linker to array surface; dsDNA, one strand shown.
OsWRKY34, sequence (Q0JBA9 entry or part of it): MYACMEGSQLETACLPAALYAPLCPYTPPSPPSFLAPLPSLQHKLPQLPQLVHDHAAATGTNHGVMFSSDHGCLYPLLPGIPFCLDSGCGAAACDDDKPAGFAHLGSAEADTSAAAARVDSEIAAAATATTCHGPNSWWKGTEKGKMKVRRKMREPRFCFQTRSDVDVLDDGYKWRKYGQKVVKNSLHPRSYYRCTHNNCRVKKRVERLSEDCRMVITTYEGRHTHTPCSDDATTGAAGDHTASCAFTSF
Procedure, shortened: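 Using Ni–NTA, transcription factors fused N-terminally to polyhistidine and DsRed were purified after expression in E. coli BL21-CodonPlus. These were incubated at 200 nM with a blocked, double-stranded custom Agilent array for 1 h at 25 °C in a buffer containing 50 µM zinc acetate, and the array was washed. The binding signal is per-feature fluorescence intensity (arbitrary units) on an Axon 4000B scanner.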
In the case of “ACTTTTTTAAACATGTTTGGCCGTTCGTCTTATTCAAAAACGGAGTCACCTAGTGCAG”, the binding signal is reported as 9620 fluorescence intensity (a.u.).
“ACCGTTGATTTTTTTAAACATGTTTGACCGTTCGTCTTATCGGAGTCACCTAGTGCAG” was tested, and the binding signal was 17100 fluorescence intensity (a.u.).
With “CGTTGACTTTTTTAAATATATTTAGCAGTTCGTCTTATTACGGAGTCACCTAGTGCAG” the binding signal was 16500 fluorescence intensity (a.u.).
“ACTTATATTTTTTTAACGTTTGATTGTTCGTCTTATTAAACGGAGTCACCTAGTGCAG” was tested, and the binding signal was 9470 fluorescence intensity (a.u.).
In the case of “GACTTTTTAACACATGTTTGACCGTTCGTCTTATTCAAAACGGAGTCACCTAGTGCAG”, the binding signal is reported as 10900 fluorescence intensity (a.u.).
For “TTTTAACATTTTTCTTGCACTGTTTGACCATTCGTCTTATCGGAGTCACCTAGTGCAG”, the binding signal was 10400 fluorescence intensity (a.u.).
In the case of “TTTTAAACATGTTTGACCGTTCGTCTTATTCAAAAAATTTCGGAGTCACCTAGTGCAG”, the binding signal is reported as 8310 fluorescence intensity (a.u.).
In the case of “GCCGTTGACTTTTTAACACATGTTTGACCATTCGTCTTATCGGAGTCACCTAGTGCAG”, the binding signal is reported as 60200 fluorescence intensity (a.u.).
With “CTTTTTTAAACATGTTTGACCGTTCGTCTTATTTAAAAAACGGAGTCACCTAGTGCAG” the binding signal was 9350 fluorescence intensity (a.u.).
“TGCCGTTGATTTTTTTTTAAACATGTTTGACCGTTCGTCTCGGAGTCACCTAGTGCAG” was tested, and the binding signal was 14900 fluorescence intensity (a.u.).
“GCCGTTGACTTTTTTAAACATGTTTGACCGTTCGTCTTATCGGAGTCACCTAGTGCAG” was tested, and the binding signal was 45200 fluorescence intensity (a.u.).
In the case of “ACTGTTCGTCTTATTTAAAATTTTTTAAATATTATTTATACGGAGTCACCTAGTGCAG”, the binding signal is reported as 12300 fluorescence intensity (a.u.).
In the case of “GGTTCTGTTCTATATACTCCGACACCATACTGATTAGTCTCGGAGTCACCTAGTGCAG”, the binding signal is reported as 10900 fluorescence intensity (a.u.).
“ACTTTGATTGGGCTGGGTTCATATGAGATTAGGGGAAAAACGGAGTCACCTAGTGCAG” was tested, and the binding signal was 13500 fluorescence intensity (a.u.).
For “ATCTCTTTCATCCGATTACTGTGTTTTTTCTGTGGTCCAACGGAGTCACCTAGTGCAG”, the binding signal was 8410 fluorescence intensity (a.u.).
With “TTGTAGTCCGCTGCTTTCCCTTTCTTTTATCTTCTCTTTCCGGAGTCACCTAGTGCAG” the binding signal was 8450 fluorescence intensity (a.u.).
In the case of “CTCTCTCCGTATTATAATGTATGATGCCGTTGACTTTTTGCGGAGTCACCTAGTGCAG”, the binding signal is reported as 35200 fluorescence intensity (a.u.).
In the case of “CTCTATATAAGCCCCACAATGCCCACCACCAGCTTGTCACCGGAGTCACCTAGTGCAG”, the binding signal is reported as 8230 fluorescence intensity (a.u.).
For “TTTAATGTATGGTGCCGTTGACTTTTTTTATCAATATTTGCGGAGTCACCTAGTGCAG”, the binding signal was 41200 fluorescence intensity (a.u.).
“TCCTGTGGTACCCCTGTCGCCGAATCTACGCATCTGCCAACGGAGTCACCTAGTGCAG” was tested, and the binding signal was 8140 fluorescence intensity (a.u.).
“TCGAAATGTTTGACACCGTTGACTTTTTAGCACATGTTTACGGAGTCACCTAGTGCAG” was tested, and the binding signal was 19000 fluorescence intensity (a.u.).
“CCCTCCGTTTCAAAATGTTTGACACCGTTGACTTTTTAGCCGGAGTCACCTAGTGCAG” was tested, and the binding signal was 28700 fluorescence intensity (a.u.).
“TGCGGCTTTGATTTGCGGGGTTCACACACGAGTAATTGCACGGAGTCACCTAGTGCAG” was tested, and the binding signal was 10900 fluorescence intensity (a.u.).
“ATTTGTTCCCATCCATCTCGGCCCTGTCGCCATTGTGCCACGGAGTCACCTAGTGCAG” was tested, and the binding signal was 9450 fluorescence intensity (a.u.).
In the case of “TCACATCTCATTTTATGTTGGTTTTTTATGGGACGGGAGGCGGAGTCACCTAGTGCAG”, the binding signal is reported as 10200 fluorescence intensity (a.u.).
For “CGTTTGGCCAAGTATATGACGCCCTAACTTATAAGTTGACCGGAGTCACCTAGTGCAG”, the binding signal was 8420 fluorescence intensity (a.u.).
In the case of “ATGTACTCCCTCCGTTTCAAAATGTTTGACACCGTTGACTCGGAGTCACCTAGTGCAG”, the binding signal is reported as 12300 fluorescence intensity (a.u.).
In the case of “ATTAATTTCGCTTGCTAACACGAGTTTAATCTGCCAATTTCGGAGTCACCTAGTGCAG”, the binding signal is reported as 10000 fluorescence intensity (a.u.).
For “ATTTCCCCTGAACTCTACGTTTACAGGTTATGGTTATCTCCGGAGTCACCTAGTGCAG”, the binding signal was 8350 fluorescence intensity (a.u.).
In the case of “GATGCGGGTGAGGTGCCGCGCTGTGGGGAGAGAGGGTGGGCGGAGTCACCTAGTGCAG”, the binding signal is reported as 8560 fluorescence intensity (a.u.).
“AGAAGGGAAGGGGAGGGGAGGGCGGGACGCCGGCCGGAGCCGGAGTCACCTAGTGCAG” was tested, and the binding signal was 10200 fluorescence intensity (a.u.).
In the case of “GTTTTTTTTTTTTGGCGCAGGGAGTGGTGGCGTGGTGTGTCGGAGTCACCTAGTGCAG”, the binding signal is reported as 8170 fluorescence intensity (a.u.).
“ACCTTTTATGGTGGGGTAGGAGTAGGTGACGGTGGAGATTCGGAGTCACCTAGTGCAG” was tested, and the binding signal was 19000 fluorescence intensity (a.u.).
With “CTGTTTAGATCTCCTAGCAACATTTTACACTCTCTTGCATCGGAGTCACCTAGTGCAG” the binding signal was 8740 fluorescence intensity (a.u.).
In the case of “CTGACATGCGTCGCCATTGACTTTCGCCGCCGCCGCCGCGCGGAGTCACCTAGTGCAG”, the binding signal is reported as 9140 fluorescence intensity (a.u.).
With “CTCTTTTTTTTTCTTCCACTACGCTCCAAAACTTCTCTCCCGGAGTCACCTAGTGCAG” the binding signal was 8790 fluorescence intensity (a.u.).
For “AGATGTTTCCGCTGATACTTTGATACGTCGTCCTTATTTGCGGAGTCACCTAGTGCAG”, the binding signal was 10800 fluorescence intensity (a.u.).
“ACATCCCCGACCCGCCCCGCCTCACCGGTCATTCGCAGCCCGGAGTCACCTAGTGCAG” was tested, and the binding signal was 9440 fluorescence intensity (a.u.).
With “TAGGGTTTGGATGGATAGGGTATATGAGGGTAATTTAGGCCGGAGTCACCTAGTGCAG” the binding signal was 8450 fluorescence intensity (a.u.).
In the case of “AACATATAAACTCAAATCTCCAATTGTTTCCGCTACAAATCGGAGTCACCTAGTGCAG”, the binding signal is reported as 8100 fluorescence intensity (a.u.).
With “GATTGGTTGAAAATGTTTCTATTCTTAATGAATATCCTATCGGAGTCACCTAGTGCAG” the binding signal was 8080 fluorescence intensity (a.u.).
With “ACGTAACACCTAGCAATTTTCTTCTCGCGAAATAAACAGTCGGAGTCACCTAGTGCAG” the binding signal was 8500 fluorescence intensity (a.u.).
With “ATACATGACGCCGTTGATTTTTTAATCAACGTTTGACCATCGGAGTCACCTAGTGCAG” the binding signal was 8210 fluorescence intensity (a.u.).
For “GATTAGGGTTGTTGCCGGGGTTTGTTTGGTGTTGCGGCGGCGGAGTCACCTAGTGCAG”, the binding signal was 8510 fluorescence intensity (a.u.).
With “TTACACGCCTAATCATCGAAAACCTAATCTTATGCTTTCTCGGAGTCACCTAGTGCAG” the binding signal was 8790 fluorescence intensity (a.u.).
With “AGATGACGCCGTTGACTTTTTATCACATGTTTAACCATTCCGGAGTCACCTAGTGCAG” the binding signal was 42300 fluorescence intensity (a.u.).
For “CTTTTCTTTTCAATTTTTTGAGCGTTGACCATACTTAAATCGGAGTCACCTAGTGCAG”, the binding signal was 14800 fluorescence intensity (a.u.).
In the case of “GGGTTTTTTATATACTGGTAAATATTCGCTACCGTATTCGCGGAGTCACCTAGTGCAG”, the binding signal is reported as 9130 fluorescence intensity (a.u.).
With “TATATCATATGCGGGCGTGATCTATTGGGGCGGGGTGTGGCGGAGTCACCTAGTGCAG” the binding signal was 20000 fluorescence intensity (a.u.).
For “TTACCGATGCGACCTGTCCCTGTCACTCCCGCCTCGGTAACGGAGTCACCTAGTGCAG”, the binding signal was 9060 fluorescence intensity (a.u.).
For “CTCGTTTGATCTCTCAGTTGGGAGCATTATTTCTGCGCATCGGAGTCACCTAGTGCAG”, the binding signal was 10800 fluorescence intensity (a.u.).
For “TGAGGTTTTGGGTTCTTGGGCACTTCTTGTTCTAGCCAAGCGGAGTCACCTAGTGCAG”, the binding signal was 9900 fluorescence intensity (a.u.).
For “GGGTGGTCCTGCTTCTACCTTGTATACAAAACATTTCTTCCGGAGTCACCTAGTGCAG”, the binding signal was 17000 fluorescence intensity (a.u.).
With “CGTTGTTTATCTTTTCTAATGCCATGTGTATATATGATTCCGGAGTCACCTAGTGCAG” the binding signal was 10500 fluorescence intensity (a.u.).
